# The list is not random: actives were taken first. Their share in the collection is about 5.5%.
# Giardia killer: Small Molecules that selectively kill Giardia lamblia: qHTS; Giardia lamblia trophozoite viability; activity change, % at 7.66 µM, hits read low; 340,000 tested, 0.15% active; in the data active means activity change below about -80%; inconclusive means between about -30% and that limit;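 further: parasites exposed to compound for two days anaerobically before the ATP read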
#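 Trophozoites 100 cells/well + cpd; 48 hrs, 37 deg C, anaerobic. ATPLite 1-Step added, 15-30 min RT, luminescence read (ATP-based viability).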
# FBPA coupling cs: qHTS Assay for Inhibitors of Fructose-1,6-bisphosphate Aldolase from Giardia Lamblia: Coupling assay counterscreen; coupling enzyme system counterscreen, AmpLite Red fluorescence; activity change, negative = inhibition, % at 58.2 µM, hits read low; 290,000 tested, 0.67% active; in the data active means activity change below about -30%
#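 First, compound is pin-transferred into glyceraldehyde-3-phosphate coupling-enzyme reagent at 57.5 uM final and held 10 min at RT. Next, substrate, coupling system and AmpLite Red are added. After 20 min RT, fluorescence (525/598 nm) is read.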
# Sfp inh: qHTS Assay for Inhibitors of Bacillus subtilis Sfp phosphopantetheinyl transferase (PPTase). Biochemical Sfp PPTase activity, qHTS. 4'-phosphopantetheinyl transferase ffp (Bacillus subtilis), Q9F4F7. Potency, µM, without a hit: largest response in the series, negative = inhibition, usual class: inhibitors. 310,000 tested, 3.5% active;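 further: the enzyme is Sfp with the accession as filed and its product quenches rhodamine fluorescence; potency means the concentration at half of the fitted maximal effect; 0% = enzyme reaction without inhibitor and -100% = no enzyme wells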
#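 Fluorescence-quenching assay: 15 nM Sfp-PPTase preincubated 15 min at room temperature with compound, then 5 uM rhodamine-CoA and 12.5 uM BHQ-2-labelled YbbR peptide added. Fluorescence (ex 525/em 598 nm) read at start and after 30 min; difference gives rate.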
# ELG1 repair inh: qHTS screen for small molecules that inhibit ELG1-dependent DNA repair in human embryonic kidney (HEK293T) cells expressing luciferase-tagged ELG1; Potency, µM (top dose mostly 46.1 µM), for inactives: top-dose activity change, negative = inhibition, hits mostly inhibitors; 330,000 tested, 2.3% active; HEK293T ELG1-luciferase reporter, luminescence, 16 h; DNA damage induced by 5-fluorouridine; AID 504467, 2011; further: potency means the concentration at half of the fitted maximal effect; nearly all actives have a fitted effect of over 55% in size
#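 HEK293T cells expressing luciferase-tagged ELG1 (2,000/well) received 5-Fluorouridine plus compound or DMSO for 16 hr at 37 °C. Luciferase was read by ONE-Glo luminescence after 30 min at room temperature.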
# The depositor's hits bear a star; ? = inconclusive; / = not tested or not shown; ! = a repeat was not active. Unless noted, the call rests on the fitted dose curve; in most records, active means well fitted curve in the direction sought with a large enough effect; inconclusive means small, poorly fitted or top-dose-only effect, or another doubt; inactive means no such curve, though single readings can be large; an effect the other way counts as inactive or inconclusive. Unless noted, on the % scale 0 is the no-effect control and ±100 the full control effect.
SMILES,Giardia killer,FBPA coupling cs,Sfp inh,ELG1 repair inh
Cc1ccc(-n2cc(CNCCN3CCOC3=O)c(-c3ccc(F)cc3)n2)cc1,16,-2,?,?
CCOc1ccccc1OCc1nn2c(COc3ccccc3)nnc2s1,-25,0,18µM*,-10%
O=C(O)Cn1cnc2c(=S)nc[nH]c21,19,-17,8.9µM*,2%
Cc1cc(C(=O)NCc2ccccc2Cl)c2ccccc2n1,8,0,6%,-1%
CC(C)c1ccc(C2C3=C(CC(C)(C)CC3=O)NC3=C2C(=O)c2ccccc23)cc1 (stereo not given),0,0,-16%,?
O=C(NNC1=NCCCCC1)c1cccc([N+](=O)[O-])c1,2,0,14%,9%
COc1ccc(-c2cc3nc(-c4ccccc4)cc(N4CCCC(O)C4)n3n2)cc1 (stereo not given),-15,0,-5%,16µM*
Cc1cccc(/C=N/n2c(-c3ccccc3)n[nH]c2=S)c1O,-29,-2,79µM*,0%
C=CCNCC(O)COc1ccc(C(C)=O)cc1OC (stereo not given),8,-5,?,?
CCC(C(=O)NCCc1c[nH]c2ccc(C)cc12)c1ccccc1 (stereo not given),6,0,11%,-14%
Cc1cc(-c2nc3ncccc3o2)ccc1NC(=O)c1ccc([N+](=O)[O-])o1,-7,/,/,/
COc1ccc(-n2ncc(C(=O)N3CCN(c4ccc(F)cc4)CC3)c2C)cc1,-3,3,15%,21µM*
COC(=O)C=C1CCC2C3CCC4=CC(=O)CCC4(C)C3C(=O)CC12C (stereo not given),-16,/,/,/
COC(=O)C1=C(C(=O)OC)SC2(S1)C(C(=O)OC)=C(C(=O)OC)SC1=C2c2cc(C)ccc2NC1(C)C,-3,2,2.8µM*,-3%
CC1=Nc2cccc3cccc(c23)N1C,-6,-32*,-16%,-3%
C=CCOC(=O)C1=C(C)NC(SCC(=O)Nc2ccccc2)=C(C#N)C1c1ccco1 (stereo not given),-18,2,4%,-21%
CC1(C)CC(N2CCN(CCO)CC2)=CC(=S)N1,-1,1,50µM*,-13%
CC(=O)c1cccc(Nc2nc(-c3sc(N)nc3C)cs2)c1,-5,-23,-7%,8.2µM*
CCOC(=O)c1sc(=S)n(C)c1NC(=O)c1ccc(C(C)(C)C)cc1,-6,2,?,?
Cc1sc(NC(=O)Nc2ccccc2)c(C(N)=O)c1C,-2,-2,20µM*,?
O=C(Nc1cccc(Cl)c1)OCC#CCCl,/,-38*,?,/
C[C@]12CCC(=O)C=C1CCC1C2C(=O)C[C@]2(C)C1CC[C@]2(O)C(=O)CO (stereo not given in full),/,3,14%,/
C=C(NC(=O)C(=C)NC(=O)c1csc(C2=NC3c4csc(n4)C4NC(=O)c5csc(n5)C(C(C)(O)C(C)O)NC(=O)C5CSC(=N5)C(=CC)NC(=O)C(C(C)O)NC(=O)c5csc(n5)C3(CC2)NC(=O)C(C)NC(=O)C(=C)NC(=O)C(C)NC(=O)C(C(C)CC)NC2C=Cc3c(C(C)O)cc(nc3C2O)C(=O)OC4C)n1)C(N)=O (stereo not given),/,-1,4%,/
O=C(NCc1ccco1)c1c2c(nc3ccccc13)CCC2,-20,-6,50µM*,-5%
O=C1c2ccccc2C(=O)N1CCSc1n[nH]c(=S)s1,-9,12,50µM*,-1%
SMILES,Giardia killer,FBPA coupling cs,Sfp inh,ELG1 repair inh
CCc1ccc2c(c1)N(C[C@H](C)CN(C)C)c1ccccc1S2,/,/,-10%,/
COc1ccc(Cc2n[nH]c(=S)n2N)cc1OC,-13,-7,20µM*,-8%
COc1cc(OC)c(OC)cc1CNC(=O)c1cc(=O)[nH]c2ccccc12,-4,1,12%,7%
CN(C(=O)COC(=O)c1c2c(nc3ccccc13)CCCC2)c1c(N)n(Cc2ccccc2)c(=O)[nH]c1=O,-1,/,/,0%
Cc1cc2nc(/C=C/c3nc4cc(C)c(C)cc4[nH]3)[nH]c2cc1C,3,1,-20%,?
Cn1nc(-c2cccnc2)nc2c(=O)n(C)c(=O)nc1-2,-86*,/,/,/
Cc1c(CCO)c(=O)[nH]n1S(=O)(=O)c1ccc([N+](=O)[O-])cc1,5,-5,7%,0%
Clc1cccc(-c2nc(NCCCN3CCOCC3)c3ccccc3n2)c1,43,-13,?,?
CNc1cc(C)c(C#N)c2nc3ccccc3n12,4,3,6%,-10%
CCOC(=O)C1=C(C)NC(C)=C(C(=O)OCC)C1C(=O)OCC(=O)c1ccc2c(c1)OCCO2,-6,0,5%,2.9µM*
COc1ccccc1NC(=O)CSc1nnnn1-c1ccccc1F,-8,0,40µM*,-7%
Cc1ccc(N2CCN(C(=S)c3ccc(-c4cccc([N+](=O)[O-])c4)o3)CC2)cc1,-6,-2,14µM*,-24%
COCc1[nH]c(=S)[nH]c(=O)c1C,-17,5,79µM*,1%
COc1cc(/C=N/Nc2ccccn2)ccc1O,-6,1,?,?
Cc1cc(O)c(C)c(O)c1/C=N/NC(=O)c1cccnc1,-15,0,15%,?
CN(C)c1ccc(N=Cc2ccco2)cc1,11,-42*,45µM*,?
COc1ccc(N2CCN(C(=O)CNC(=O)c3ccc4ccccc4c3)CC2)cc1,11,/,/,?
CCc1ccccc1N1CSC2=C(C#N)C(c3cc(OC)c(OC)cc3OC)CC(=O)N2C1 (stereo not given),22,-52*,0.89µM*,?
CCN(CC)S(=O)(=O)c1cccc(NC(=O)CC2CCCC2)c1,16,-1,10%,?
CC(C)(C)OC(=O)CNC(=O)c1nc[nH]c1C(=O)NCc1ccc(CNC(=O)OC(C)(C)C)cc1,-2,-3,16%,?
CCOC(=S)N/C(=N\S(C)(=O)=O)c1ccccc1,36,2,20µM*,0%
Cc1ccc(C)c(N2CCN(C(=O)Cc3ccc(-n4c(=O)[nH]c5ccsc5c4=O)cc3)CC2)c1,9,3,29%,?
CCOc1cc(N2CCOCC2)c(OCC)cc1NC(=O)CN1CCc2ccccc2C1,8,-25,45µM*,?
COc1cc(/C=N/Nc2nc(Nc3ccc(C)cc3)nc(-n3nc(C)cc3C)n2)cc(OC)c1OC,1,2,2%,?
C[C@H](NC(=O)c1nc[nH]c1C(=O)NCc1ccc(CNC(=O)OC(C)(C)C)cc1)C(=O)OC(C)(C)C,21,-2,-13%,8.2µM*
O=C(NC(=S)NC(CO)c1ccccc1)c1ccc(F)cc1 (stereo not given),-9,0,7%,4%
O=C(c1ccc(S(=O)(=O)N2CCC(c3nc4ccccc4[nH]3)CC2)cc1)N1CCOCC1,-20,-1,50µM*,-11%

# High-throughput results deposited in PubChem by National Center for Advancing Translational Sciences (NCATS).
